Results filed as inconclusive are left out. Active and inactive are the calls of the source. How the source made its calls, unless noted: active means hit-call score of the fitted dose curve at least 0.9, where 1 is the maximum; inconclusive means response in the unintended direction; inactive means score below 0.9.
molecular target: X-box-binding protein 1 (Homo sapiens) (UniProt P17861); assay: ATG_Xbp1_CIS: Attagene CIS-FACTORIAL HepG2 Assay for human X-box Binding Protein 1 (XBP1) (AID 2282972; active means hit-call score of the fitted dose curve at least 0.9, where 1 is the maximum; inactive means score below 0.9); conditions: HepG2 XBP1 cis-element reporter, Attagene multiplex; actives raise or lower the signal
Summary of the method: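 HepG2 cells transiently transfected with multiple cis-element reporter units report endogenous TF activity; 24 h exposure, then reporter mRNA measured by RT-PCR, 6-FAM labelling, HpaI digestion and capillary electrophoresis. Bidirectional fitting versus DMSO.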

X-box-binding protein 1 (Homo sapiens), sequence (P17861 whole entry, looked up): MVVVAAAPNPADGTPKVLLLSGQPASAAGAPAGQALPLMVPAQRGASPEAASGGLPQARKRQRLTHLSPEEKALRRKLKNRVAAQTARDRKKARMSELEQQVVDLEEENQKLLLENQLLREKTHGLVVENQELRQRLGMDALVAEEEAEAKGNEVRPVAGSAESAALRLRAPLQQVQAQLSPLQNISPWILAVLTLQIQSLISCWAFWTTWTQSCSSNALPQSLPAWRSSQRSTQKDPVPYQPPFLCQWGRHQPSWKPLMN

outcome, inactive:
Cc1cc(-n2nc3ccc(Cl)cc3n2)c(O)c(C(C)(C)C)c1
O=C(OCc1ccccc1)c1ccccc1
CCCCCCC1CCCC(=O)O1 (stereo unspecified)
c1ccc(CNc2ncnc3nc[nH]c23)cc1
NC(=O)c1ccc(N)cc1
CC(=O)Nc1c(I)c(NC(C)=O)c(I)c(C(=O)O)c1I
CC(C)=CCOC(=O)c1ccccc1
CC(C)(C)NC(=O)[C@@H]1CN(Cc2cccnc2)CCN1C[C@@H](O)C[C@@H](Cc1ccccc1)C(=O)N[C@H]1c2ccccc2C[C@H]1O
Oc1cccc2ccccc12
C=CN1CCCCCC1=O
Oc1ccc(Oc2ccccc2)cc1
CC(=O)CCc1ccccc1
CN(C)c1ccc(C(c2ccccc2)c2ccc(N(C)C)cc2)cc1
c1ccc2c(c1)Oc1ccccc1S2
CCCCCC[C@@H](O)C/C=C\CCCCCCCC(=O)O
CC[N+](CC)(CC(=O)Nc1c(C)cccc1C)Cc1ccccc1 (tested in a mixture with another compound)

tested on: not listed separately; assay: ATG_M_19_TRANS: Attagene TRANS-FACTORIAL HepG2 Assay for M19 Transcription Factor (Internal Marker) (AID 2282974); conditions: HepG2 Attagene TRANS-FACTORIAL M19 internal marker reporter
Summary of the method: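 Reporter mRNA induction was measured in transfected HepG2 cells 24 h after dosing. Endpoint fitted upward relative to DMSO and serves as a background control within the multiplexed TRANS panel.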

outcome, inactive:
CNC(=C[N+](=O)[O-])NCCSCc1csc(CN(C)C)n1
CCCC(=O)OC/C=C(\C)CCC=C(C)C
COC(=O)c1ccccc1
C/C=C(\C)C(=O)OCC/C=C\CC
C=CCOCC(CC)(CO)COCC=C
CCO[Si](CCCN)(OCC)OCC
CCCCCCC1CCC(=O)O1 (stereo unspecified)
O=[N+]([O-])c1ccccc1C(F)(F)F
CCC(=O)OCc1ccc(OC)cc1
CCC(C)=NO
CCCCCC1CCCC(=O)O1 (stereo unspecified)
Cc1cc2nc3c(=O)[nH]c(=O)nc-3n(C[C@H](O)[C@H](O)[C@H](O)CO)c2cc1C
O=C(OCc1ccccc1)c1ccccc1
c1ccc(CNc2ncnc3nc[nH]c23)cc1
CC(C)=CCOC(=O)c1ccccc1
CC(C)(C)NC(=O)[C@@H]1CN(Cc2cccnc2)CCN1C[C@@H](O)C[C@@H](Cc1ccccc1)C(=O)N[C@H]1c2ccccc2C[C@H]1O
C=CN1CCCCCC1=O
CC(=O)CCc1ccccc1
CN(C)c1ccc(C(c2ccccc2)c2ccc(N(C)C)cc2)cc1
c1ccc2c(c1)Oc1ccccc1S2
